Hits are enriched below; roughly 4.1% of the tested compounds scored in any of these assays.
DAX1 inh-1 – DAX1 (NR0B1) inhibition, primary screen; HEK293T StAR-luciferase reporter, SF-1/DAX-1 repression relief; inhibition, % at 6.8 µM; 370,000 tested, 1.1% active; AID 652010;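 active means inhibition above the mean over all tested compounds plus 3 SD, cut at about 3.6% in these data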;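 further: 0% = DAX-1 cells with DMSO and 100% = cells lacking DAX-1 with DMSO; higher inhibition means more luminescence from relief of DAX-1 repression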
hgDAF-12 ag – hgDAF-12 agonism, primary luciferase screen | activation, % at 6.8 µM | 370,000 tested, 1.8% active | HEK293 GAL4-hgDAF12 UAS-luciferase reporter, agonist luminescence; normalized to butyrate control;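 active means activation above a cutoff set at the mean of all screened compounds plus 3 SD, cut at about 10% in these data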;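 further: 0% = DMSO wells and 100% = sodium butyrate wells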
ssDAF12 agonist – S. stercoralis DAF-12 activation, primary screen. HEK293 ssDAF-12/GRIP1 lit1-tk-luc reporter, luminescence; % of 3 µM dafachronic acid response. activation, % at 6.8 µM. 370,000 tested, 1% active. AID 652126;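 active means activation above the mean over all tested compounds plus 3 SD, cut at about 0.9% in these data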;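 further: 0% = DMSO-only wells and 100% = 3 µM delta7-dafachronic acid wells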
DAX1 inh-2 – NR0B1 (DAX1) inhibition; 340,000 tested, 0.99% active; AID 504766; HEK293 Gal4-DAX1 luciferase reporter, luminescence; inhibition, % at 6.75 µM; P51843;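 active means inhibition above the mean over all tested compounds plus 3 SD, cut at about 4.2% in these data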;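 further: 0% = DAX1-transfected cells with DMSO and 100% = empty-vector control cells with DMSO; inhibition shows as a rise in luminescence from relieved DAX1 repression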
Target sequence (P51843 207-470 limits assumed): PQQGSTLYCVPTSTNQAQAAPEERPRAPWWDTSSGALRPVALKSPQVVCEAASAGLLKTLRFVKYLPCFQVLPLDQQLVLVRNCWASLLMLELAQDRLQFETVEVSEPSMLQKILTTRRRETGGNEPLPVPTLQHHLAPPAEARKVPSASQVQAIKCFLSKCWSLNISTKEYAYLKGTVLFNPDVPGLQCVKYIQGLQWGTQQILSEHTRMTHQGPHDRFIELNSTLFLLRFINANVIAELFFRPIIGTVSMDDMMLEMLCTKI
hcDAF12 agonist – activates DAF-12 receptor from parasite H. contortus. AID 652067. activation, % at 6.8 µM. HEK293 hcDAF-12 lit1-tk-luc reporter, luminescence; 0% DMSO, 100% Δ7-dafachronic acid. 370,000 tested, 1.4% active;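 active means activation above the mean of all tested compounds plus 3 SD, cut at about 5.5% in these data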;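 further: 100% = response to 3 µM Δ7-dafachronic acid high control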
Numbers without * were called inactive; . = no result shown.

SMILES | DAX1 inh-1 | hgDAF-12 ag | ssDAF12 agonist | DAX1 inh-2 | hcDAF12 agonist
O=C(O)c1cccc(NC2=C(Cl)C(=O)c3ccccc3C2=O)c1 | 1 | 3 | -1 | -1 | 3
Cc1cc(C(=O)Nc2ccc(F)cc2C)n(-c2ccccc2)n1 | 0 | 3 | -2 | 5.0* | -1
CC(=O)C1=C(C)N(Cc2ccc(F)cc2)C(=S)NC1c1ccc(Cl)cc1 (stereo unspecified) | 0 | -4 | -1 | . | 2
CCOc1ncccc1C(=O)NCc1ccccc1Cl | 0 | 1 | -2 | 5.7* | -1
CS(=O)(=O)N1c2ccccc2C[C@H]1Cc1cc2ccccc2o1 | . | 1 | 0 | . | 1
O=C1CSC(=S)N1N=Cc1c[nH]c2ccc(Br)cc12 | 0 | 4 | 0 | 2 | 1
COC(=O)[C@H]1C[C@@]2(N3CCCC3)c3ccccc3N(C(=O)OC(C)(C)C)[C@H]2N1C(=O)OC(C)(C)C | 0 | 0 | -1 | . | -2
Cc1sc2ncn(CC(=O)N3CCN(c4ccccc4F)CC3)c(=O)c2c1S(=O)(=O)N1CCOCC1 | 0 | 2 | -1 | 1 | 3
CC(=O)c1cccc(Nc2ccc(-c3ccccc3F)nn2)c1 | 3.8* | 9 | -1 | 0 | 4
O=C(NC1=NCCS1)c1cccc(NC(=O)c2ccco2)c1 | 0 | 0 | -1 | -1 | 4
COc1cc(-c2nnc(-c3cc(-c4ccccc4)nc4ccccc34)o2)cc(OC)c1OC | 0 | 0 | 1.2* | 2 | 1
O=C(N/N=C/c1ccc(F)cc1)c1ccc(Br)cc1 | 0 | 2 | -2 | 1 | -2
Nc1nnc(CC(=O)N/N=C/c2ccc(-c3ccc(F)cc3)o2)s1 | 0 | -1 | -2 | . | -2
COC(=O)[C@]12C[C@H](CC(=O)NCCCCc3ccccc3)C(=O)N(Cc3ccc(Cl)cc3Cl)C1=C[C@H](COCc1ccccc1)O[C@@H]2C | 0 | 0 | -1 | . | -1
Cc1ccc(CN2CCC(c3nc4ccc(Cl)cc4[nH]3)CC2)cc1 | -1 | -1 | -2 | 0 | 1
CC[C@H](CCCc1ccc(F)cc1)CN(Cc1ccc(OC)cc1)S(=O)(=O)c1ccc(C)cc1 | -1 | 2 | -1 | . | -2
Cc1cc(N2CCCN(C)CC2)nc2cc(Cl)ccc12 | 0 | 1 | 1.1* | 1 | -1
Fc1ccc(N2N=C(c3cccs3)CC2c2ccccc2)cc1 (stereo unspecified) | -1 | 0 | -2 | 0 | -1
Cc1ccc(NC(=O)NCCCN2CCCC2=O)cc1 | 1 | 1 | -1 | 1 | 0
Cc1csc(NC(=O)c2sccc2C)n1 | 2 | 12* | 0 | 3 | 5
Nc1ccc2c(c1Cl)C(=O)c1ccc(N)c(Cl)c1C2=O | 0 | 3 | 1.1* | 2 | 2
Cc1ccc(-c2cc(-c3nnc(SCc4cccc5ccccc45)n3N)[nH]n2)cc1 | -1 | -2 | -2 | . | -5
CCn1cc(C(=O)N[C@H](C(=O)NCCCn2ccnc2)C(C)C)c(=O)c2cc3c(cc21)OCO3 | 0 | -1 | -1 | 0 | 1
CC1=NN(C(N)=S)C(=O)C1N=Nc1ccc(Cl)cc1 (stereo unspecified) | 1 | 11* | 0 | 3 | 5
c1ccc(-c2cnc(-c3ccccc3)nc2)cc1 | 2 | 11* | 1 | 2 | 5
SMILES | DAX1 inh-1 | hgDAF-12 ag | ssDAF12 agonist | DAX1 inh-2 | hcDAF12 agonist
N/C(=N\OC(=O)Cc1ccccc1)c1ccccn1 | 1 | 12* | -1 | 0 | 0
COc1ccc(NC(=O)n2ncc3c(C)cccc32)cc1OC | 1 | 5 | 0 | 0 | -1
COc1cc(C(=O)N/N=C/c2ccc(OC(=O)c3ccccc3)c(OC)c2)ccc1O | -1 | 4 | -1 | 0 | 0
Cc1cc(NS(=O)(=O)C2CCN(C(=O)Cc3ccc(Cl)c(Cl)c3)CC2)no1 | 0 | 2 | -1 | . | 1
CCOC(=O)C1CCCN1C(=O)C1(NC(C)=O)CCCC1 (stereo unspecified) | 0 | 12* | -1 | 2 | -1
Cc1nc2scc(C)n2c(=O)c1S(=O)(=O)NCc1ccc(F)cc1 | 0 | 1 | -1 | 0 | 3
Clc1cc(Cl)c2nc(N3CCOCC3)sc2c1 | 1 | 6 | 0 | 4.8* | 2
O=c1[nH]c2ccccc2nc1/C=C/c1ccc(Cl)cc1 | 1 | 2 | -1 | 1 | -1
CCOC(=O)C1CCN(C(=O)C2(NC(=O)NC3CCCCC3)CCCCC2)CC1 | 0 | 0 | -1 | 0 | -2
Cc1ccccc1Cn1nnc(-c2ccc(C(=O)O)cc2)n1 | 0 | 0 | 0 | 0 | -2
CN(C(=O)Nc1cnc2ccccc2c1)c1ccccc1 | 1 | -1 | -2 | 1 | 1
O=c1[nH]c(-c2ccccc2)cnc1-c1ccccc1 | 2 | 11* | 0 | . | 5
O=C(CN1CCN(S(=O)(=O)c2ccc(Cl)cc2)CC1)NC1CCCC1 | 3.8* | 0 | -1 | -1 | 0
Cc1csc(Sc2ccc(C(=O)OCC(=O)Nc3ccc(F)cc3[N+](=O)[O-])cc2[N+](=O)[O-])n1 | 0 | 1 | 0 | 6.5* | 2
O=C(NCCCCCCOC1=NS(=O)(=O)c2ccccc21)C(=O)Nc1ccccc1 | 0 | 11* | -1 | 0 | -1
O=C(Nc1ccc([N+](=O)[O-])cc1)C(Cc1ccccc1)N1C(=O)c2cccc3cccc(c23)C1=O (stereo unspecified) | 0 | 3 | 1.4* | 0 | 5
Cc1ccc(C(=O)NC2CCCCNC2=O)cc1 (stereo unspecified) | 0 | 3 | -1 | 1 | -1
COc1cc(C(=O)N/N=c2/sc3ccccc3n2C)cc(OC)c1OC | 0 | -1 | -2 | 0 | -1
O=C(O)c1ccc(CS(=O)(=O)c2cccc(C(F)(F)F)c2)o1 | 0 | -1 | -1 | 4.5* | -1
COc1ccc(N=Nc2c(C)[nH]c3ccccc23)cc1 | -1 | 4 | -1 | -1 | 3
COC(=O)c1sc(NC(=O)CSc2nnc(Cn3nnc4ccccc43)n2C)nc1C | 0 | 1 | 1.1* | 0 | 1
Cc1ccc(NC(=O)[C@@H]2CC(=O)O[C@@H]2c2ccccc2)c(C)c1 | -1 | -1 | -2 | . | 1
Cc1ccc(C)c(CSCC(=O)NCc2cccs2)c1 | 1 | -1 | -2 | 1 | 1
Cc1ccc(O)c(C2=Nc3ccccc3N=C(c3ccc([N+](=O)[O-])cc3)C2)c1 | 1 | 6 | 1.0* | 0 | 5
COc1ccc(OC)c(C(=O)CSc2nnnn2C)c1 | 1 | -1 | -1 | 0 | -2
SMILES | DAX1 inh-1 | hgDAF-12 ag | ssDAF12 agonist | DAX1 inh-2 | hcDAF12 agonist
COc1ccccc1CC(=O)Nc1ccc(C(=O)N2CCCCC2)cc1 | 3.9* | 0 | -1 | 1 | 0
COc1ccc(C(=O)NNC(=O)c2cc3ccccc3cc2O)cc1 | -1 | 0 | 0 | 1 | 3
COc1ccc(-c2noc(C3CCCN(C(=O)Nc4cccc(C)c4)C3)n2)cc1 (stereo unspecified) | 3 | 5 | -1 | . | -2
COc1ccc(N=c2sc3ccccc3n2C)cc1 | 4.5* | 11* | 0 | 5.6* | 6.1*
CCO[C@@H]1OC(C(N)=O)=C[C@H](C2CCCCC2)[C@H]1CCCO | 0 | 0 | -1 | 4.3* | 0
Clc1ccc2oc(-c3ccccc3)cc(=NCCCN3CCOCC3)c2c1 | 2 | 16* | 0 | 2 | 4

Assay outcomes as filed in PubChem.
